Test results as given in PubChem BioAssay AID1851 (National Center for Advancing Translational Sciences (NCATS), 2009).
The whole screen tested about 16,000 compounds, of which about 4,000 (25%) were called active. Roughly 26% stayed inconclusive and do not appear here. These entries were drawn from the full list. A number with no mark means an inactive call. The call rests on the fitted dose curve; in most records, active means well fitted curve in the direction sought with a large enough effect; inconclusive means small, poorly fitted or top-dose-only effect, or effect the other way; inactive means no such curve, though single readings can be large or run the other way.

What follows are compounds tested against Cytochrome P450 2C9 (Homo sapiens) (UniProt P11712) (assay: Cytochrome panel assay with activity outcomes). Details: recombinant CYP, pro-luciferin dealkylation, luminescence, p450-cyp2c9; series mostly up to 57.1 µM; activity, negative = inhibition: at the top concentration.
Sequence of Cytochrome P450 2C9 (Homo sapiens) (P11712 whole entry, looked up): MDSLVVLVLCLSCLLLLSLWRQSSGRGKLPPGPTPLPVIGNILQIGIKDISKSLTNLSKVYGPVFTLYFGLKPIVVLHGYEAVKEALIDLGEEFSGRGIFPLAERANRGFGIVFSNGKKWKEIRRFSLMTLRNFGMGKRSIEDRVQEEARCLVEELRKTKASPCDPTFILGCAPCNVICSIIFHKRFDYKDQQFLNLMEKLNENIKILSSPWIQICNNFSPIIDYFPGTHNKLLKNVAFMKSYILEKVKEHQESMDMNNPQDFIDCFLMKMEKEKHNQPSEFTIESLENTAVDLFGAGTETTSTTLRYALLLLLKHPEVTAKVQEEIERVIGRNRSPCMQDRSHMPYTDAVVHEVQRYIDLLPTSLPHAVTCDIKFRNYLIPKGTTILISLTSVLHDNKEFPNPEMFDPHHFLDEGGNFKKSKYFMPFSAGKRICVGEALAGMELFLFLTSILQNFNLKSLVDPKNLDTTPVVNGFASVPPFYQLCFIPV
On the % scale 0 is the no-effect control and ±100 the full control effect.

Row | SMILES | activity, negative = inhibition | AC50
1 | c1cc(C2N3CCCN2CC3)ccn1 (stereo not drawn) | 9.12% [at 11.4 µM] | 
2 | N=C(N)c1ccc(-c2ccc(-c3ccc(C(=N)N)cc3)o2)cc1 | 19.5% [at 11.4 µM] | 
3 | CS(=O)(=O)N1CCC2(CC1)CN(Cc1ccncc1)C2 |  | 39.8 µM (active)
4 | CC(C)Oc1cccnc1N(C)C1CCN(Cc2ccccc2)CC1 | -16.1% (inactive) | 
5 | C=CCN1CC[C@]23c4c5ccc(O)c4O[C@@H]2/C(=N/NC(=O)c2ccccc2)CC[C@@]3(O)[C@H]1C5 | -21.2% (inactive) | 
6 | COC(=O)[C@H]1C(=O)c2ccccc2O[C@@](C(=O)OC)(c2ccccc2)[C@@H]1c1ccccc1 | -6.83% [at 11.4 µM] (inactive) | 
7 | C[C@]1(C(=O)O)[C@@H]2CC[C@@H](O2)[C@@]1(C)C(=O)O | 25.2% (inactive) | 
8 | CCc1ccccc1NC(=S)NC1CC2CCC(C1)N2Cc1ccco1 (stereo not drawn) | inactive | 
9 | CCCCc1nc2ccccc2c(=O)n1-c1ccccc1[N+](=O)[O-] |  | 11.2 µM (active)
10 | CC(C)c1c(CN(C)[C@@H](C)Cc2ccccc2)n(C)n(-c2ccccc2)c1=O |  | 7.94 µM (active)
11 | COc1cc(C=C(C#N)C#N)cc(O)c1O |  | 2.51 µM (active)
12 | CCCCn1c(N)c(C(=O)NCc2cccs2)c2nc3ccccc3nc21 |  | 14.1 µM (active)
13 | CN1CC[C@@]2(CCCN(C(=O)Oc3ccccc3)C2)C1 | -0.577% (inactive) | 
14 | C[N+]1([O-])[C@H]2CC[C@H]1CC(OC(=O)[C@@H](CO)c1ccccc1)C2 (stereo partly drawn) | 3.51% [at 11.4 µM] (inactive) | 
15 | O=C(Oc1ccccc1)N1CCC2(CCCN(Cc3nccs3)C2)CC1 | -16.6% (inactive) | 
16 | N[C@H](CCl)C(=O)O | -11.2% (inactive) | 
17 | Cc1cccc(NC(=S)NC2CC3CCCC(C2)N3Cc2cccs2)c1 (stereo not drawn) | -10.8% (inactive) | 
18 | O=C(O)CN1CCN(CC(=O)O)CC(=O)[O][Hg][O]C(=O)C1 |  | 1.26 µM (active)
19 | C[C@@]12CC[C@H]3[C@@H](CC=C4C[C@H](OS(=O)(=O)O)CC[C@]43C)[C@H]1CCC2=O | -9.77% (inactive) | 
20 | CN1C(=O)C(=Cc2ccc(N3CCCCCC3)o2)C(=O)N(C)C1=S |  | 7.94 µM (active)
21 | COc1ccc(C(=O)O[C@H]2CC[C@@]3(C)[C@H]4CC[C@H]5[C@]3(C[C@]3(O)[C@H]6CN7C[C@H](C)CC[C@H]7[C@](C)(O)[C@]6(O)[C@H](O)C[C@]53O)O[C@]24O)cc1OC | -11.3% [at 11.4 µM] | 
22 | CC(C)N[C@@H](C)Cc1ccc(I)cc1 | -14.9% (inactive) | 

Row | SMILES | activity, negative = inhibition | AC50
23 | N[C@H](Cc1ccc(N(CCCl)CCCl)cc1)C(=O)O | -7.88% (inactive) | 
24 | COC(=O)[C@H]1[C@@H](c2ccccc2)[C@@]2(c3ccccc3)Oc3ccccc3[C@@]1(O)[C@@H]2O | -12.5% [at 11.4 µM] | 
25 | CC1(C)CCC(C)(C)c2c1ccc(O)c2Cc1c(O)ccc2c1C(C)(C)CCC2(C)C | -17.2% [at 11.4 µM] | 
26 | O[C@H](CN1CC1)[C@@H](O)CN1CC1 | 4% [at 11.4 µM] (inactive) | 
27 | O=C1NCN(c2ccccc2)C12CCN(CCCOc1ccc(F)cc1)CC2 | -0.771% (inactive) | 
28 | CCC[C@@](C)(COC(N)=O)COC(=O)NC(C)C | -11.5% [at 25.6 µM] | 
29 | NS(=O)(=O)c1ccc(-c2ccc([As](=O)(O)O)cc2)cc1 | 14.8% [at 11.4 µM] | 
30 | c1cnc(N2CC[C@@]3(CCCNC3)C2)nc1 | -12.7% (inactive) | 
31 | CC(C)C[C@H](NC(=O)N1CCCCCC1)C(=O)N[C@H](Cc1cn(C)c2ccccc12)C(=O)N[C@H](Cc1ccccn1)C(=O)O |  | 6.31 µM (active)
32 | CC1=NN(c2ccc(S(=O)(=O)O)cc2C)C(=[OH+])[C@H]1N=Nc1cc(S(=O)(=O)O)ccc1C(=O)O.O.[Cr] | -5.47% [at 11.4 µM] (inactive) | 
33 | O=[As](O)(O)c1ccc(NCc2ccccc2)cc1 | -7.26% [at 11.4 µM] (inactive) | 
34 | O=C1C=C2C=C[C@H]3C[C@@]2(O1)[C@H]1CCCCN31 | -3.6% [at 25.6 µM] (inactive) | 
35 | c1cc2cc(c1)C[n+]1ccc(c3ccccc31)NCc1ccc(cc1)CNc1cc[n+](c3ccccc13)C2 |  | 2.51 µM (active)
36 | O=P(O)(O)CCP(=O)(O)O | -4.93% [at 11.4 µM] | 
37 | CCCN1CCc2cccc3c2[C@@H]1Cc1ccc(O)c(O)c1-3 | -23.4% (inactive) | 
38 | c1cnc(N2CCC3(CCNCC3)CC2)nc1 | -14.4% (inactive) | 
39 | CN[C@H](Cc1ccccc1)c1cccc(OC)c1O | 9.59% [at 11.4 µM] | 
40 | CN1CCN(c2ncc3ncc(=O)n(C)c3n2)CC1 | -1.78% (inactive) | 
41 | CC(=O)O[C@H]1C[C@@H](O[C@@H]2[C@H](C)O[C@H](O[C@@H]3[C@H](C)O[C@H](O[C@@H]4CC[C@@]5(C)[C@@H](CC[C@]6(C)[C@]5(C)C[C@H](O)[C@]5(C)[C@@H](C7=CC(=O)OC7)CC[C@@]56O)C4)C[C@@H]3O)C[C@@H]2O)O[C@@H](C)[C@H]1O[C@H]1O[C@@H](CO)[C@@H](O)[C@@H](O)[C@@H]1O | 0.428% [at 25.6 µM] | 
42 | O=C(Oc1ccccc1)N1CCC2(CCN(Cc3nccs3)CC2)CC1 | 19.4% (inactive) | 
43 | NCCP(=O)(O)O | 4.14% [at 11.4 µM] (inactive) | 
